The values that follow come from PubChem BioAssay (Tox21).

Results filed as inconclusive are left out. Entries that show only a call come without a potency. Activity calls are given as the source filed them. Calls come from the whole dose curve; as a rule, active = well fitted cell-killing curve with a large enough effect in the repeat runs; inconclusive = weak or mixed curves, or effect the other way; inactive = flat fitted curve, though single readings scatter.
Potency is the fitted concentration of half-maximal effect.

This assay in a line: cAMP Responsive Elements (CRE) small molecule agonists, cell-based qHTS assay: qHTS cell viability counter screen (AID 2060914). Note: nearly all actives have a fitted effect of over 50% in size. Conditions: CRE-bla HEK293T viability, CellTiter-Glo luminescence, 5 h; series mostly up to 92.4 µM. Put shortly:
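Luminescence read-out (CellTiter-Glo, 30 min RT) of ATP-based viability in CRE-bla HEK 293T cells, run in the same wells as the β-lactamase reporter assay after 3 h compound treatment at 37 °C.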
In general terms: In qHTS, concentration-response curves come from the screen itself.
Turning to `Cc1cscn1`, the Potency entry was “inactive”. Regarding `CCCCCCC(C)(C)S`, the Potency result was “inactive”. To `CN1CCCN=C1COC(=O)C(O)(c1ccccc1)C1CCCCC1` (stereo not given) belongs “inactive”; to `C/C=C/C(=O)Oc1c(CCCCCC(C)C)cc([N+](=O)[O-])cc1[N+](=O)[O-]`, “inactive”. Regarding `O=C(OCCOCCOCCOC(=O)c1ccccc1)c1ccccc1`, the Potency entry is “inactive”. With `COC(=O)C1=C(C)NC(C)=C(C(=O)OCCCN2CCC(c3ccccc3)(c3ccccc3)CC2)C1c1cccc([N+](=O)[O-])c1` (stereo not given) the entry was “inactive”. With `O=C1OC[C@H](Cc2cccc(O)c2)[C@H]1Cc1cccc(O)c1` the entry was “inactive”. For the compound `CCCC(=O)Nc1ccc(O)c(C(C)=O)c1`, the Potency entry is “inactive”. As for `CC(C)(C)c1n[nH]c(=S)n(N)c1=O`, the Potency entry was “inactive”. To `OCCOCCOCCOCCO` belongs “inactive”; to `CCCNCC(O)COc1ccccc1C(=O)CCc1ccccc1` (stereo not given), “inactive”.

Turning to `CC(C)=C1CC[C@@H](C)CC1=O`, the Potency entry is “inactive”. To `N#Cc1cc2ccccc2c2ccccc12` belongs “inactive”; to `CCC(C)c1ccccc1O` (stereo not given), “inactive”; to `CCCC1CCOC(C)S1` (stereo not given), “inactive”. To `O=CCCc1ccccc1` belongs “inactive”; to `COc1ccccc1NC(=O)c1cc2ccccc2cc1O`, 30.6 µM (active); to `O=C1C(c2[nH]c3ccccc3c2O)=Nc2ccccc21`, “inactive”.

In the case of `CCNc1nc(NC(C)CC)nc(OC)n1` (stereo not given), the Potency result was “inactive”. With `Cc1cccc2ccccc12` the entry was “inactive”. Take `CC(=O)OCC(=O)Nc1cc(C#N)cc(NC(=O)COC(C)=O)c1Cl`: the Potency entry was “inactive”. Take `O=S(=O)(c1cccc2cnccc12)N1CCCNCC1`: the Potency entry is “inactive”. With `C=CC(=O)OCCCCCCOC(=O)C=C` the entry was “inactive”. As to `C=CC(C)(O)CC/C=C(\C)CC` (stereo not given), the Potency result was “inactive”. As to `C[C@H](CCC(=O)O)[C@H]1CC[C@H]2[C@@H]3CC[C@@H]4C[C@H](O)CC[C@]4(C)[C@H]3CC[C@]12C`, the Potency result was “inactive”. To `Cc1ccc(O)c(N)c1` belongs “inactive”; to `NC/C=C/C(=O)O`, “inactive”. With `CC(=O)C(=O)O` the entry was “inactive”. With `CC(=O)Nc1c(I)c(NC(C)=O)c(I)c(C(=O)O)c1I` the entry was “inactive”; with `CCN(CC)CCNc1ccc(CO)c2sc3ccccc3c(=O)c12`, “inactive”.

As to `CCCCC(CC)C(=O)OC(C)C` (stereo not given), the Potency entry is “inactive”.

For `CSc1ccc(Cl)cc1`, the Potency entry is “inactive”. To `COC(=O)c1ccc(I)cc1S(=O)(=O)NC(=O)Nc1nc(C)nc(OC)n1` belongs “inactive”.

Consider `c1ccc2occc2c1`, for which the Potency entry was “inactive”. To `C[C@]12CC[C@H]3C(=CCc4cc(O)ccc43)[C@@H]1CCC2=O` belongs “inactive”; to `CCOC(/C=C(\C)CCC=C(C)C)OCC`, “inactive”; to `CCCCC(CC)COC(=O)CCCCCCCCC(=O)OCC(CC)CCCC` (stereo not given), “inactive”. To `CCN(CC)C(=O)c1cc(S(=O)(=O)Cc2ccccc2)c(N2CCC(c3ccccc3)CC2)cc1N(CC)CCN(C)C` belongs “inactive”; to `Cc1ccc(Cl)c(OCC(O)CNC(C)(C)C)c1` (stereo not given), “inactive”. With `CC1CCCC(=O)C1=O` (stereo not given) the entry was “inactive”.
